Test results published in the OligoGym collection.

Target: CHRNA1
Assay: pooled miR-30 sensor sort-seq; sequence = guide strand
Details: shRNA

Going from TTGATGGCCACGACAGAGCCGT to ATTTACTTCATCCACATTGATG, the sensor-assay potency score (higher = more potent) falls from -0.893 to -1.52.

Sequence TTGACAATAGCAAAGTCACCAT has a sensor-assay potency score (higher = more potent) of -0.507.

Target: CHRNE
Assay: as above
Details: shRNA

Going from TCGATCTTGTTGATGGTCTTGC to TTGATGGTCTTGCCGTCGTTGT, the sensor-assay potency score (higher = more potent) falls from 0.161 to -1.26.

Compared with TAATCCTGCCAATCGATTCCAA, TTAATGACGTAGAAGAGCGGCT is lower in sensor-assay potency score (higher = more potent): -0.67 for the first, -0.711 for the second.

Going from TCAAACACGAGCTCGCTCCGTG to TAGGTGACCTCCACTGCGCAGA, the sensor-assay potency score (higher = more potent) falls from -0.0514 to -0.727.
